From PubChem BioAssay (NCI)
Compounds without any hit were thinned out: in the full panel of roughly 83,000, 20% have a hit.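 Growth was measured after 48 h exposure to one concentration of compound in 96-well plates. Values under 10 count as active.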 Active and inactive are the calls of the source.

system: NCI-H460 lung; assay: NCI-60 one-dose screen, 48 h (100 = growth as untreated, 0 = no growth, -100 = all killed); conditions: 10 µM unless noted

Compound	growth
CC(=O)O[C@H]1C(=O)[C@@]2(C)C([C@H](OC(=O)c3ccccc3)[C@]3(O)C[C@H](OC(=O)[C@H](O)[C@@H](NC(=O)c4ccccc4)c4ccccc4)C(C)=C1C3(C)C)[C@]1(OC(C)=O)CO[C@@H]1C[C@@H]2O (stereo not given in full)	7.33% (active)
CCCCCCCC/C=C/CCCCCCCC1=NC(C)(C)CN1CC(C)O (stereo not given)	-34.9% (active)
COc1cc(C2NC(c3ccc(Cl)cc3)C(C)C(=NC(=O)c3cnccn3)C2C)cc(OC)c1OC (stereo not given)	103% (inactive)
C[C@@H]1CC[C@H]2[C@@H](C)C(O)O[C@@H]3O[C@]4(C)CC[C@@H]1[C@]32OO4 (stereo not given in full)	30.6% (inactive)
C/C(=C\CCc1ccsc1)CC/C=C(\C)CCCN1CCN(CCO)CC1	14.6% (inactive)
CN1COc2ccc3ccccc3c2C1	107% (inactive)
COc1ccc(-c2cnnn2-c2cc(OC)c3c(c2)OCO3)cc1	11.2% (inactive)
Nc1c2ccccc2nc2ccccc12 (tested in a mixture with another compound)	4.41% (active)
CCOC(=O)C1=C(C)N2C(=NC3=C(CCC/C3=C\c3ccc(Cl)cc3)C2c2ccc(Cl)cc2)S1 (stereo not given)	51.8% (inactive)
C=C(C)[C@H]1CC/C(C)=C/CC[C@]2(C)O[C@H]2CC/C(C=O)=C\C1O (stereo not given in full)	104% (inactive)
CCN(CC)CCCCNc1c2ccccc2[n+](C)c2c1[nH]c1ccccc12	3.4% (active)
Cn1cc(-c2csc(-c3c[nH]c4ncccc34)n2)c2cc(F)cnc21	61.3% (inactive)
Nc1ccccc1-c1ccc([N+](=O)[O-])cc1	33.6% (inactive)
Cc1ccc(NC(=O)Nc2ccc(-c3cccnc3)cc2N2CCC(CO)CC2)cc1	29.1% (inactive)
NNC(=O)C1CC2c3ccccc3C1c1ccccc12 (stereo not given)	115% (inactive)
O=C(OC[C@H]1O[C@H](OC(=O)c2cc(O)c(O)c(OC(=O)c3cc(O)c(O)c(O)c3)c2)[C@H](OC(=O)c2cc(O)c(O)c(OC(=O)c3cc(O)c(O)c(O)c3)c2)[C@@H](OC(=O)c2cc(O)c(O)c(OC(=O)c3cc(O)c(O)c(O)c3)c2)[C@@H]1OC(=O)c1cc(O)c(O)c(OC(=O)c2cc(O)c(O)c(O)c2)c1)c1cc(O)c(O)c(OC(=O)c2cc(O)c(O)c(O)c2)c1	11.6% (inactive)
NS(=O)(=O)c1ccc(NC2=C(Cl)C(=O)c3ccccc3C2=O)cc1	116% (inactive)
CCOC(=O)C1=C(COCCN)NC(C)=C(C(=O)OC)C1c1ccccc1Cl (stereo not given)	60.3% (inactive)
Cc1cc2c(C#N)n3c(c2cc1C)C(=O)C(c1ccccc1)Oc1ccccc1-3 (stereo not given)	42.1% (inactive)

Compound	growth
CN(C)c1nc(N)nc(Cn2c(-c3nonc3N)nc3ccccc32)n1	95.6% (inactive)
COC(=O)[C@]1(C(C)C)N[C@H](c2cn(-c3ccccc3)nc2-c2ccccc2)[C@@H]2C(=O)N(c3ccc(Cl)cc3)C(=O)[C@@H]21	105% (inactive)
CCOC(=O)/C(=C/c1ccccc1)C(=O)c1ccccc1	88.3% (inactive)
Cn1cnc([N+](=O)[O-])c1S(=O)(=O)Oc1ccc(Cl)cc1	103% (inactive)
O=C(/C=C/c1ccccc1Cl)c1ccc(O)cc1	93.8% (inactive)
O=C(Cc1ccccn1)C(F)(F)C(F)(F)C(F)(F)F	111% (inactive)
Cn1c(=O)c2nc(SCc3ccccc3)n(C)c2n(C)c1=O	109% (inactive)
COc1ccc2c(c1)nc(N)c1c3ccccc3cn21	72.4% (inactive)
O=C(/C(=C/c1cccc([N+](=O)[O-])c1)c1ccccc1)c1ccccc1	67.9% (inactive)
CCCCCCCC/C=C\CCCCCCCCOc1ccccc1CC(=O)NCC[N+]1(C)CCCC1	52.2% (inactive)
O=C(C(=O)N1CCCCC1)c1ccc(OC2OC(CO)C(O)C(O)C2O)cc1 (stereo not given)	114% (inactive)
O=NC1CC=CCC1c1ccccc1 (stereo not given)	112% (inactive)
CCC(C)(C)C(=O)O[C@H]1C[C@@H](C)C=C2C=C[C@H](C)[C@H](CC[C@@H]3C[C@@H](O)CC(=O)O3)[C@H]21	24.3% (inactive)
COc1ccc2[nH]cc(/C=C3/C(=O)Nc4ccc(F)cc43)c2c1	83.3% (inactive)
C[C@]12CC[C@@H]3c4ccc(O)cc4CC[C@H]3[C@@H]1CC[C@@H]2NS(=O)(=O)c1cccc(Br)c1	61.7% (inactive)
NC(=O)NN=C(C1CC1)C1CC1	106% (inactive)
CCC1=C(c2ccc(OC)cc2)C(C)(C)Oc2c1ccc(O)c2CN1CCCC1	-38.1% (active)
CN(C)c1ccc(/C=C\c2ccnc3ccccc23)cc1	86.9% (inactive)

system: NCI-H522 lung; assay: as above; conditions: 10 µM unless noted

Compound	growth
CC(=O)O[C@H]1C(=O)[C@@]2(C)C([C@H](OC(=O)c3ccccc3)[C@]3(O)C[C@H](OC(=O)[C@H](O)[C@@H](NC(=O)c4ccccc4)c4ccccc4)C(C)=C1C3(C)C)[C@]1(OC(C)=O)CO[C@@H]1C[C@@H]2O (stereo not given in full)	-25.2% (active)
O=C(OC[C@H]1O[C@H](OC(=O)c2cc(O)c(O)c(OC(=O)c3cc(O)c(O)c(O)c3)c2)[C@H](OC(=O)c2cc(O)c(O)c(OC(=O)c3cc(O)c(O)c(O)c3)c2)[C@@H](OC(=O)c2cc(O)c(O)c(OC(=O)c3cc(O)c(O)c(O)c3)c2)[C@@H]1OC(=O)c1cc(O)c(O)c(OC(=O)c2cc(O)c(O)c(O)c2)c1)c1cc(O)c(O)c(OC(=O)c2cc(O)c(O)c(O)c2)c1	-11% (active)
CCC1=C(c2ccc(OC)cc2)C(C)(C)Oc2c1ccc(O)c2CN1CCCC1	30.4% (inactive)
